AMA1 RON2 block: qHTS for Inhibitors of AMA1-RON; Towards Development of Antimalarial Drug Lead: Primary Screen; Plasmodium falciparum AMA1 (3D7) - RON2 peptide interaction; AlphaScreen AMA1-biotinylated RON2 peptide binding; Potency, µM (top dose mostly 58.2 µM), for the others: at the top dose activity change, negative = inhibition, actives largely listed as inhibitors; hit rate 0.2% among 360,000; AID 720542, 2013; active = well fitted inhibition curve with a large enough effect; inconclusive = small, poorly fitted or top-dose-only effect; inactive = no such curve, though single readings can be large or run the other way;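 also: potency is read from the fitted curve at half-maximal effect; 0% = vehicle wells and -100% = peptide control; nearly all actives have a fitted effect of over 45% in size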
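AMA1 (3D7) with his tag at 25 nM final met compounds first, then biotinylated RON2 peptide at 25 nM; detection used donor plus acceptor beads, 10 µg/mL apiece, read by AlphaScreen after 30 min at room temperature.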
MARV entry inh: qHTS for inhibitors of binding or entry into cells for Marburg Virus. Marburg virus pseudotyped entry inhibition, cell reporter. Potency, µM (doses to about 37.8 µM), for the others: top-dose activity change, negative = inhibition, actives largely listed as inhibitors. hit rate 1.8% among 300,000; calls by dose curve; tested in HEK293 cells; also: potency is read from the fitted curve at half-maximal effect; % is scaled to controls: 0 for no effect and ±100 for the full control effect
Shiga toxin inh: A qHTS for Small Molecule Inhibitors of Shiga Toxin. hit rate 9.2% among 290,000. AID 2315, 2010. Vero cells, Shiga toxin protein synthesis inhibition reporter. inhibition, % at 38.7 µM; in the data active = inhibition mostly above about 28%, no sharp cut-off; inactive = mostly below about 43%; also: 0% is about no effect
Lassa entry inh: qHTS for Inhibitors of binding or entry into cells for Lassa Virus | Lassa virus pseudotype entry inhibition, cell reporter | Potency, µM (series often up to 37.9 µM), for the others: at the top dose activity change, negative = inhibition, usual class: inhibitors | hit rate 1.2% among 300,000 | AID 540256, 2011; calls by dose curve; tested in HEK293 cells; also: potency is read from the fitted curve at half-maximal effect; % is scaled to controls: 0 for no effect and ±100 for the full control effect; nearly all actives have a fitted effect of over 50% in size
CHX counter-1: Cycloheximide Counterscreen for Small Molecule Inhibitors of Shiga Toxin | max response, % | cell reporter, cycloheximide protein synthesis inhibition counterscreen | AID 2314, 2010 | hit rate 12% among 300,000; in the data active = max response mostly above about 13%, no sharp cut-off; inactive = mostly below about 14%; also: read at 38.3 µM for the half of the compounds with a filed dose; 0% is about no effect
CHX counter-2: Cycloheximide Counterscreen for Small Molecule Inhibitors of Shiga Toxin (Confirmatory); shares compounds with Shiga toxin inh; Cycloheximide counterscreen, protein synthesis reporter, Shiga toxin assay; Potency, µM (series often up to 38.3 µM), for the others: at the top dose activity (activation), most hits filed as activators; hit rate 3% among 510; AID 2318, 2010; calls by dose curve; also: potency is read from the fitted curve at half-maximal effect; 0% is about no effect
* marks the source's active call; other numbers are inactive results; u = inconclusive; x = no result shown; + = active, no number; ! = a repeat was not active; [ ] = dose if it differs, or a comment. Shown is part of a subset that was picked to be rich in hits.

SMILES	AMA1 RON2 block	MARV entry inh	Shiga toxin inh	Lassa entry inh	CHX counter-1	CHX counter-2
CCOC(=O)c1c(-c2ccc(OC)cc2)oc2cc(Br)c(O)cc12	11%	x	-16	x	-6	x
Cc1cc(/C=C(\C#N)C(=O)O)c(C)n1C1CC1	-7%[11.6 µM]	15%	-8	5%	1	x
CCCOP(=O)(OCCC)c1nc(-c2ccccc2)oc1NCc1ccccc1	-13%	u	20*	u	4	1%
Cc1c(C(=O)N2CCc3ccccc32)cnn1C	-17%	u	49*	u	6	5%
O=C(NC1CCCC1)c1cc(Cl)ccc1[N+](=O)[O-]	-6%	u	27*	8%	14	-4%
COc1ccc(OC)c(C(c2nnnn2CCC(C)C)N2CCN(C(=O)c3ccco3)CC2)c1 (centres undefined)	-15%	-25%	20	-10%	-7	x
COc1ccc(CNC(=O)c2onc(C)c2Cl)cc1	0%	x	20	x	-2	x
NC(=O)c1ccc(NC(=O)COC(=O)c2ccc3c(c2)OCO3)cc1	-1%	x	x	x	x	x
CCCCn1c(SCC(=O)c2ccccc2)nc2c1c(=O)[nH]c(=O)n2C	11%	u	16*	-1%	-1	0%
CC1CCc2sc(C(=O)NN)cc2C1 (centres undefined)	84%	x	36*	x	11	-3%
NC(=O)c1ccccc1N/C=C1\CCCCC1=O	-6%	x	34	x	-3	x
CC(=O)c1sc(-c2ccccn2)nc1C	x	x	32*	x	14	3%
COc1ccc(NC(=O)c2cc(SC)ccc2Cl)cc1	0%	-7%	9	-23%	-3	x
CCSc1nnc(NC(=O)[C@@H](NC(=O)c2ccc(C(C)(C)C)cc2)C(C)C)s1	1%[11.6 µM]	-2%	34*	-4%	8	0%
COc1cccc(-c2csc(N3CCN(C(=O)Nc4ccc(F)cc4)CC3)n2)c1	-4%	u	34*	4%	5	0%
COc1cc2c(c(OC)c1OC)-c1c(cc(OC)c(OC)c1OC)CC(C)C(C)C2 (centres undefined)	x	x	32*	x	8	2%
COc1ccc(C(=O)Nc2cccc3nc(C)ccc23)cc1OC	6%	13%[46.1 µM]	24*	10%[46.1 µM]	10	1%
O=c1cc(-c2cccc(F)c2)[nH]c2ccc(Cl)cc12	x	x	+	x	9	-2%
Cc1cccc(C(=O)OCC(=O)NCc2cccs2)c1	-15%	6%[46.1 µM]	-5	28%	5	x
COC(=O)c1cc2sc(Cl)cc2n1Cc1nc(-c2ccccc2F)oc1C	x	0%[46.1 µM]	x	x	x	x
Cc1ccc(C(CC(=O)NCc2ccco2)c2ccc(OC(C)C)cc2)cc1 (centres undefined)	0%	-17%	42*	-22%	15	5%
Cc1ccc(O)c([C@H](CCN(C(C)C)C(C)C)c2ccccc2)c1	-5%	x	48*!	x	-1	-2%
Cn1c(CN2CCCCC2)nc2cc(NC(=O)c3ccc(Cl)cc3)ccc21	21%	21µM*	27*	19%[46.1 µM]	2	6%
CSc1nc(C)cc(Oc2ccc(=O)[nH]n2)n1	-5%	4%[46.1 µM]	-11	-1%	4	x
O=C(N/N=C/c1cc(Br)c(O)c(Br)c1)c1cccc(C(F)(F)F)c1	13%	30%	-7	0%	-9	x
O=C(c1ccc(S(=O)(=O)c2ccccc2)cc1)N1CCc2ccccc2C1	-4%	u	-4	-15%	-4	x
CC1=C(C)C(OCCBr)N(c2cc(O)c(Cl)cc2F)C1=O (centres undefined)	-5%	-2%[46.1 µM]	43*	13%[46.1 µM]	5	-3%
COCC(=O)N1C[C@H]2CON(C)[C@H]2C[C@H]1c1ccc(N2CCCCC2)cc1	3%	x	x	x	x	x
COc1ccc(OCCN2CCOCC2)cc1	-27%	x	19	x	-1	x

Screening results as filed in PubChem BioAssay.
